Rv3671c inh: Rv3671c (M. tuberculosis) protease inhibition | inhibition, % at 5.96 µM | hit rate 0.048% among 320,000; in the data active means inhibition above about 38%;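 further: extracellular domain of Rv3671c used as enzyme; 0% = enzyme with DMSO and 100% = no enzyme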
RecA splice inh: blocks M. tuberculosis RecA intein splicing; cell-free RecA intein splicing, fluorescence; inhibition, % (test concentration not listed); hit rate 0.75% among 290,000; in the data active means inhibition above about 30%;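 further: 0% = vehicle wells and 100% = reference inhibitor control wells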
Target sequence (P9WHJ3 whole entry, looked up, canonical isoform): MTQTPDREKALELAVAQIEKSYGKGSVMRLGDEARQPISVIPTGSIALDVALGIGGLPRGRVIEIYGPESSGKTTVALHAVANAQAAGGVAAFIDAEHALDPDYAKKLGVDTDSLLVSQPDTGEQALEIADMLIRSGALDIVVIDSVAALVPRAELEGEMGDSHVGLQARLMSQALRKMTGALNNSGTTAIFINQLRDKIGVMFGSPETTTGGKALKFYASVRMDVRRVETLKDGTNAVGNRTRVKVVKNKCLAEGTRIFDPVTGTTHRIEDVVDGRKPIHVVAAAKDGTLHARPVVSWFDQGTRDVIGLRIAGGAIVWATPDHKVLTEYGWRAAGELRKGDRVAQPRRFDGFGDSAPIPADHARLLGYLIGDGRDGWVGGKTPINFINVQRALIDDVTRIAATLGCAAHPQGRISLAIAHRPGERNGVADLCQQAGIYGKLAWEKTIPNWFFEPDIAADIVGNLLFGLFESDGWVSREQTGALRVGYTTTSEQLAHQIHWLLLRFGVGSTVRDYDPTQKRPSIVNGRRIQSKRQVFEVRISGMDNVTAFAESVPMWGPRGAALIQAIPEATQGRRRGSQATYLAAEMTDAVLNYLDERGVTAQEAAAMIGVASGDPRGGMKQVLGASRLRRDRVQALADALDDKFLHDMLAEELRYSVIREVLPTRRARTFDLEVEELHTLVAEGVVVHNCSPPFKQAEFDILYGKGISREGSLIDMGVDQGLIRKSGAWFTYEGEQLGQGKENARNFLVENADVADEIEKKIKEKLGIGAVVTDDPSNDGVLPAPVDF
FBA Mtb inh: Mtb fructose-bisphosphate aldolase inhibition; purified M. tuberculosis FBA, fluorescence read-out; hit rate 2.3% among 360,000; P9WQA3; inhibition, % at 1 µM;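 further: 0% = vehicle and 100% = reference inhibitor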
Mtb UGM inh: Mtb UDP-galactopyranose mutase inhibition. AID 504406. purified UGM, fluorescence polarization probe displacement. inhibition, % at 10 µM. P9WIQ1. hit rate 0.06% among 320,000; in the data active means inhibition above about 10%, passing the limit was not always enough
Mtb betalactam: beta-lactam sensitization of Mtb H37Rv; hit rate 0.27% among 330,000; inhibition, % at 25 µM; M. tuberculosis H37Rv growth with meropenem, percent inhibition; AID 434955; call rule not given here;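 further: growth measured after seven days incubation then overnight dye step; 0% = bacteria only wells and 100% = bacteria with antibiotic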
GDH-TPI counter-1: counter-screen for M. tuberculosis FBA inhibitors: GDH-TPI coupled enzymes; GDH-TPI coupled enzyme counterscreen, NADH absorbance; inhibition, % at 4.8 µM; hit rate 1.2% among 360,000; in the data active means inhibition above about 30%;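 further: 0% = DMSO wells and 100% = wells lacking the enzyme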
Mtb FBA confirm: confirmation of M. tuberculosis fructose-bisphosphate aldolase inhibitors. purified M. tuberculosis FBA, fluorescence read-out. inhibition, % at 1 µM. shares compounds with FBA Mtb inh. hit rate 78% among 5,600;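 further: 0% = vehicle wells and 100% = reference inhibitor wells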
GDH-TPI counter-2: inhibits GDH-TPI coupling enzymes, flagging Mtb FBA hits; shares compounds with FBA Mtb inh; GDH-TPI coupled enzyme counterscreen, fluorescence; inhibition, % at 1 µM; hit rate 81% among 5,600; AID 652141; in the data active means inhibition above about 10%
An asterisk follows results filed as active; i = inactive; . = no result shown; + = active, no number. In the library only some 4% were active in any assay of this set; here they are far more common. Unless noted, no stated cut-off is given here; in the data, active means inhibition above about 27%; inactive means the rest.

SMILES	Rv3671c inh	RecA splice inh	FBA Mtb inh	Mtb UGM inh	Mtb betalactam	GDH-TPI counter-1	Mtb FBA confirm	GDH-TPI counter-2
CCOC(=O)Cc1cc(=O)n2[nH]c(C)c(-c3ccc(Cl)cc3)c2n1	-3.0	0.2	61.5*	1.1	91.8	11.4	155.8*	110.0*
O=C(NC(c1ccccc1)c1ccsc1)C1CCN(CCOc2ccc(Cl)cc2Cl)CC1 (configuration not stated)	.	.	1.5	.	.	9.7	.	.
COCCNC(=O)C(C#N)c1nc2ccccc2nc1N1CCCCCC1 (configuration not stated)	-3.3	-34.3	37.0*	3.2	85.0	19.4	-3.5	-4.2
O=C(c1cc(-c2ccco2)nc2ccccc12)N1CCCC(C(F)(F)F)C1 (configuration not stated)	9.6	.	101.9*	-1.7	-7.3	2.1	+	+
CCCS(=O)(=O)c1nc(S(=O)(=O)c2ccc(C)cc2)c(N2CCN(CCO)CC2)s1	-14.1	1.6	-2.0	2.1	-0.7	-8.2	.	.
Cc1cc(OCC(=O)N2CCC(O)CC2)c2c(C)cc(=O)oc2c1	9.5	-2.4	99.9*	-1.8	-0.3	3.9	141.9*	104.7*
CCCCn1c(N)c(N(CCOC)C(=O)COC(=O)c2ccccc2OCC)c(=O)[nH]c1=O	1.0	-1.1	-0.7	1.6	-10.3	-1.0	.	.
CCc1ccc(S(=O)(=O)NCc2csc(C)n2)cc1	.	-2.4	34.0*	-1.6	8.2	7.3	1.1	-7.6
COc1cc2c(cc1OC)C(C)N(C(=O)c1cc3c(s1)-c1c(C)cccc1OC3)CC2 (configuration not stated)	-8.1	12.7	30.6*	1.7	46.3	11.9	138.6*	97.0*
COCCNC(=O)c1cc2c(-c3ccc(Cl)cc3)nn(C)c2s1	-20.3	.	79.0*	1.0	28.2	5.3	69.3*	53.8*
O=C(c1ccc(Cl)c(S(=O)(=O)N2CCCCCC2)c1)N1CCCC(C(F)(F)F)C1 (configuration not stated)	1.3	5.2	44.6*	4.9	-7.8	0.7	64.6*	46.1*
[O-][n+]1c2ccccc2cc2ccccc21	13.2	-4.1	73.2*	-0.9	-1.7	-15.5	+	+
CCOC(=O)c1sc(=S)n(-c2ccccc2OC)c1N	-2.8	-4.7	-3.1	0.2	-5.3	14.9	.	.
CCOC(=O)N1CCN(C(=O)c2cnn3c(C(F)F)cc(-c4ccc(C)cc4)nc23)CC1	-4.4	-3.3	-1.4	-2.1	-3.5	5.2	.	.
COC(=O)c1cc(-c2c(C)oc3cc(OC(C)C)ccc3c2=O)c(C)o1	-1.3	4.5	-0.2	-1.2	19.0	10.4	.	.
CC(=O)Nc1ccc(S(=O)(=O)Nc2nc3ccccc3nc2Nc2ccc3ccccc3c2)cc1	-1.3	-3.2	11.5	0.1	0.6	13.8	.	.
CCOc1ccc(-c2nnc(-c3ccccc3)o2)cc1	-10.0	-3.8	90.9*	1.5	98.9	3.8	88.4*	73.5*
Cc1ccc(S(=O)(=O)CCC(=O)OCc2cc(=O)oc3cc(C)ccc23)cc1	-0.2	.	0.6	1.6	-5.6	3.8	.	.
CC(C)OCCCn1c(=N)c(C(N)=S)cc2c(=O)n3ccccc3nc21	-3.5	-327.7	70.9*	2.8	6.9	7.7	91.9*	81.1*
CN(C)c1ncc(S(=O)(=O)c2ccccc2)c(N)n1	-5.9	-1.2	1.3	-2.5	-3.4	8.2	.	.
CN(CC(=O)Nc1ccccc1C(=O)NC1CC1)Cc1cccs1	-2.7	.	-2.5	0.3	-5.0	5.6	.	.
CNC(=O)c1cc2cc(OC)ccc2oc1=O	0.5	-28.1	58.6*	-1.1	1.6	-1.3	13.6	-3.8
N#Cc1ccc(NN=Nc2ccccc2C#N)cc1	.	.	-1.6	.	.	21.2	.	.
Cc1[nH]n2c(=O)cc(-c3ccc([N+](=O)[O-])cc3)nc2c1-c1ccccc1	-1.2	-2.3	-3.1	0.9	98.2	18.9	.	.
O=[N+]([O-])c1cc(S(=O)(=O)O)cc([N+](=O)[O-])c1NN(c1ccccc1)c1ccccc1	-7.0	4.4	-1.1	1.4	-1.2	10.2	.	.
Cc1cc(C)cc(N(CC(=O)NC2CCCC2)C(=O)C2(C)CC(=O)N=C3C=CC=CN32)c1 (configuration not stated)	1.5	-2.8	36.2*	0.0	-0.1	12.3	+	161.2*

From PubChem
